# Bioassay records as filed in PubChem.
# Pf Dd2 inh: qHTS Primary assay for Inhibitors of Plasmodium falciparum Dd2 growth in vitro | P. falciparum Dd2 growth, SYBR Green, 72 h | 120,000 compounds, 4.3% hits | Potency, µM (titrated, usually from 28.9 µM), for the others: at the top dose activity, negative = inhibition, usual class: inhibitors; active means well fitted inhibition curve with a large enough effect;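 further: plate controls were DMSO vehicle for no effect and reference drug for full effect; nearly all actives have a fitted effect of over 65% in size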
#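 Infected erythrocytes (Dd2, 0.3% parasitemia, 2.5% hematocrit final) are added to compound in RPMI-1640/Albumax II medium, grown 72 h at 37C in low oxygen, then lysed with saponin/Triton-X containing SYBR Green and read by fluorescence.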
# Starred values were filed as active, the others as inactive; i = inactive; [ ] = another dose, or the depositor's remark. The sample as a whole holds a higher share of hits than the screen did. Potency means the concentration at half of the fitted maximal effect.
SMILES,Pf Dd2 inh
O=C(c1ccncc1)N1CCC(Oc2ccc(-c3noc(-c4ccccc4)n3)cc2)C1 (configuration not stated),-4.0%[5.79 µM]
CN1CCC(C(=O)N2Cc3ccccc3CC3(CCN(C)C3)C2)CC1 (configuration not stated),13.7%
O=C(C1CCCN1)N1CCN(Cc2ccc(=O)n(CC3CC3)c2)CC1 (configuration not stated),-20.6%
Cc1nc2n(n1)C(C(=O)Nc1ccccc1)CC(=O)N2 (configuration not stated),-0.6%
c1c(CN2CCCN(CCCN3CCCC3)CC2)nn2c1CNCC2,-5.0%
CCCCC(=O)N1c2ccccc2C(C)(c2ccccc2)CC1(C)C (configuration not stated),-20.4%
CCOc1ccc(CNC(=O)c2cc3c(=O)n(C)c4ccccc4c3s2)cc1,12.8%
COc1ccc(Cl)cc1S(=O)(=O)N1CCC(OC2CCN(C)CC2)CC1,3.16µM*
O=C(NCc1ccco1)C1CCc2nc(N3CCN(C(=O)C4CCC4)CC3)sc2C1 (configuration not stated),i
Cc1cc(Cl)ccc1S(=O)(=O)N(C)CC1CCOCC1,15.0%
O=C(c1nc(-c2ccccc2)c2ccccn12)N1CCN(c2ncccn2)CC1,-6.1%
O=C(c1ccc2c(c1)N(Cc1ccccc1)C(=O)c1ccccc1S2(=O)=O)N1CCc2ccccc21,11.2µM*
CCn1cc(S(=O)(=O)N2CCC(Cc3ncc(C)n3Cc3ccc(F)cc3)CC2)cn1,-31.6%
C=CCNC(=O)CCc1c(C)nn(-c2ccc(F)cc2)c1Oc1ccccc1C,i
COc1ccc(C2=NOC3(CCCN(C(=O)c4ccc(C(F)(F)F)cc4)C3)C2)cc1 (configuration not stated),-19.3%
COc1ccc(OCC(=O)N2CCC3(CC2)C(=O)NCCN3C)cc1,-5.5%
CCOCCCNC(=O)N1CCOc2ccc(CN(CC)CC)cc2C1,i
CCc1nc2c(c(-c3ccc(Cl)cc3)n1)CN(C(=O)COC)CC2,1.9%
Cc1ncsc1CN(C)C1CCc2nn(C)c(=O)n2CC1 (configuration not stated),13.6%
Cc1ccccc1CN1CCOc2cc([S+](=O)([O-])Nc3cccnc3)ccc2C1,i
CCc1nc2c(c(-c3ccc(Cl)cc3)n1)CN([S+](C)(=O)[O-])CC2,-19.0%[44.1 µM]
COC1CCC12CCN(C(=O)NC1CCCCC1)CC2 (configuration not stated),-14.1%
Cn1cc(C(=O)NCCc2ccccc2)c(=O)c2cc(S(=O)(=O)N3CCCCCC3)ccc21,12.6µM*
COc1ccc(C2Cn3cnc(C(=O)N4CCC(C(=O)Nc5ccc(F)cc5C)CC4)c3CO2)cc1 (configuration not stated),i
CN(C)CCNC(=O)c1n[nH]c2c1CN(C(=O)c1cc(F)ccc1F)CC2,-21.3%
SMILES,Pf Dd2 inh
CCOC(=O)N1CCc2c(sc3c2c(=O)n(-c2ccc(Cl)cc2)c(=O)n3Cc2cccc(OC)c2)C1,-21.3%
CCN1CC2(CCN(C(=O)C(C)(C)N)CC2)CC(c2ccccc2)C1=O (configuration not stated),-13.1%
CN1CC(=O)N(c2ccccc2F)Cc2c(NCc3ccc4c(c3)OCO4)ncnc21,-1.6%
CC(C)c1cc(C(=O)NCCc2noc(C3CCCO3)n2)nc2ncnn12 (configuration not stated),4.1%
O=C(C1CCCN(c2cnn(Cc3ccccc3)c(=O)c2)C1)N1CCN(C2CCCCC2)CC1 (configuration not stated),-10.2%
CC(C)C(=O)N1CCC2(CC1)CC(N(Cc1ccccc1)C1CC1)CCO2 (configuration not stated),-23.5%
Cc1ccc(-c2c(CN3CCN(c4cc(C)ccc4C)CC3)csc2C)cc1,10µM*
COc1ccc(OC)c(NC(=O)CN2CC3CC(C2)[C@H]2CCCC(=O)N2C3)c1 (some centres not stated),-11.2%
CCC(=O)N1CCc2cc(Br)cc(S(=O)(=O)N3CCCC(C(=O)N(C)c4ccc(Br)cc4)C3)c21 (configuration not stated),8.91µM*
COc1ccccc1NC(=O)N1C[C@@H](F)C[C@H]1C(=O)N1CCc2ccccc2C1,8.91µM*
COc1ccc(OC)c(S(=O)(=O)N2C[C@@H](F)C[C@H]2C(=O)N2CCc3ccccc3C2)c1,-16.5%
O=C(c1ccc(C2CCNC2)cc1)N(Cc1ccccc1)CC1CCC1 (configuration not stated),12.6µM*
CC(C)CN1CC2(CCN(C(=O)Cc3c[nH]c(=O)n(C)c3=O)CC2)CC1=O,10.9%
COc1ccc(Cl)cc1NC(=O)c1c(NCc2sccc2C)sc2c1CCCC2,12.6µM*
Cc1ccc2[nH]c(=O)c(CCC(=O)O)cc2c1,20.8%
CC(C)C(=O)N1CCC2(CC1)OC(=O)N(Cc1ncccn1)C2(C)c1ccccc1 (configuration not stated),i
CCc1nc2c(c(-c3ccc(Cl)cc3)n1)CCN(Cc1ccc(NC(C)=O)cc1)CC2,2.51µM*
O=C1NCCOCCCN(C(=O)CC2CCCC2)[C@H]2CCCC[C@@H]12,-23.1%
COCC(=O)N1CCCC(C(=O)NCc2ccccc2OC)CCNC(=O)CC1 (configuration not stated),i
O=C(CCc1cccnc1)N1CC[C@@H](c2ccc3ccccc3c2)[C@H](O)C1,-10.2%
N#Cc1ccc(CN2CCCC3(CN[S+](=O)([O-])c4cccnc4O3)C2)cc1 (configuration not stated),i
Cn1cccc1C(=O)N[C@@H](Cc1ccccc1)C(=O)N1CCCOCCNC(=O)CC1,-17.1%
CCOC(=O)c1ccc(NC(=O)CC2Nc3cccc4cccc(c34)NC2=O)cc1 (configuration not stated),10µM*
